Source: PubChem BioAssay
This is one part of a sample in which hits are shown more often than they occur.
Vaccinia Venus = vaccinia inhibition (Venus reporter). Vaccinia virus Venus reporter expression, fluorescence. Potency, µM (top dose mostly 36.5 µM), without a hit: top-dose activity change, negative = inhibition, actives largely listed as inhibitors. actives 0.46% (n = 330,000). AID 720580; calls by dose curve; tested in A549 cells; also: potency is read from the fitted curve at half-maximal effect; % is scaled to controls: 0 for no effect and ±100 for the full control effect; nearly all actives have a fitted effect of over 30% in size
CHX counter = counter-screen for Shiga toxin inhibitors: cycloheximide protein synthesis inhibition; cell reporter, cycloheximide protein synthesis inhibition counterscreen; max response, %; actives 12% (n = 300,000); in the data active = max response mostly above about 13%, no sharp cut-off; inactive = mostly below about 14%; also: read at 38.3 µM for the half of the compounds with a filed dose; 0% is about no effect
Shiga inhibitor = Shiga toxin inhibition; inhibition, % at 38.7 µM; actives 9.2% (n = 290,000); AID 2315; Vero cells, Shiga toxin protein synthesis inhibition reporter; in the data active = inhibition mostly above about 28%, no sharp cut-off; inactive = mostly below about 43%; also: 0% is about no effect
Vaccinia mCherry = vaccinia inhibition (mCherry reporter) | actives 0.63% (n = 310,000) | Vaccinia virus mCherry reporter infection, fluorescence | Potency, µM (top dose mostly 36.5 µM), without a hit: top-dose activity change, negative = inhibition, hits mostly inhibitors; calls by dose curve; tested in A549 cells; also: potency is read from the fitted curve at half-maximal effect; % is scaled to controls: 0 for no effect and ±100 for the full control effect; nearly all actives have a fitted effect of over 35% in size
LASV entry inh = blocks Lassa virus binding to or entry into cells | AID 540256 | Potency, µM (highest dose often 37.9 µM), inactives show at the highest dose activity change, negative = inhibition, usual class: inhibitors | Lassa virus pseudotype entry inhibition, cell reporter | actives 1.2% (n = 300,000); calls by dose curve; tested in HEK293 cells; also: potency is read from the fitted curve at half-maximal effect; % is scaled to controls: 0 for no effect and ±100 for the full control effect; nearly all actives have a fitted effect of over 50% in size
Marburg entry inh = blocks Marburg virus binding to or entry into cells. Marburg virus pseudotyped entry inhibition, cell reporter. Potency, µM (highest dose often 37.8 µM), for the others: at the top dose activity change, negative = inhibition, most hits filed as inhibitors. actives 1.8% (n = 300,000); calls by dose curve; tested in HEK293 cells; also: potency is read from the fitted curve at half-maximal effect; % is scaled to controls: 0 for no effect and ±100 for the full control effect
The depositor's hits bear a star; i = inactive; ? = inconclusive; · = no result shown; + = active, no number; [ ] = remark or other dose.

SMILES	Vaccinia Venus	CHX counter	Shiga inhibitor	Vaccinia mCherry	LASV entry inh	Marburg entry inh
O=C(Nc1ccc2c(c1)OCCO2)c1cccc(Br)c1	-4%	38*	43*	i	-2%[46.1 µM]	?
Cc1nc(C)n(CC(=O)N2CCOc3ccc(CN4CCN(C)C[C@@H]4c4ccccc4)cc3C2)n1	-10%	·	·	-4%	·	·
COCCc1nc2ccc(C(=O)N(C)Cc3cccc(-n4cccn4)c3)cc2o1	-14%	62*	82*	i	6%	-18%
N#Cc1ccccc1Cn1cc(/C=C/[N+](=O)[O-])c2ccccc21	?	-11	-21	?	23µM*	?
N#C/C(=C\c1coc2ccc(O)cc2c1=O)C(=O)Nc1nc2ccccc2s1	·	32*	86*	·	·	·
N#C/C(=C\c1ccc(OCc2ccc(Br)cc2)cc1)C(=O)Nc1cccc(C(=O)O)c1	9%	23*	95*	1%	?	?
Brc1ccccc1OCCCCCN1CCOCC1	-12%	29*	135*	-15%	·	-17%[46.1 µM]
OC(Cc1nc2ccccc2[nH]1)c1ccccc1Cl (centres undefined)	-11%	49*	107*	i	9%	-7%
COc1ccc(NC(=O)N2CCc3ccccc3C2)cc1	-14%	63*	78*	-6%	?	?
O=C(NCCN1CCOCC1)c1cccs1	-8%	-2	-16	·	4%	1%
CCS(=O)(=O)N1CCN(c2ccc(C(=O)NC3C4CC5CC(C4)CC3C5)cc2[N+](=O)[O-])CC1 (centres undefined)	-10%	-3	-7	-8%	0%	-13%
Cc1cc(CNCc2cn(C)nc2-c2ccc(Oc3ccccc3)cc2)on1	-20%	17*	12	?	?	-23%[46.1 µM]
Cn1cc(CNC(=O)c2cc(COc3ccc4c(c3)CCCC4)on2)cn1	-5%	23*	16	i	-19%	-4%
COc1ccc(/C=C/C(=O)c2ccoc2)cc1	-8%	42*	89*	i[1.46 µM]	-4%	-1%
CCOC(=O)c1c(C)sc(-c2c(-c3ccc4c(c3)OCCO4)[nH]c3c2c(=O)n(C)c(=O)n3C)c1O	-11%	·	·	-5%	-2%[46.1 µM]	-1%[46.1 µM]
COc1ccc(CN(C)CC(=O)Nc2ccc(Cl)cc2F)c(OC)c1	-9%	-3	2	-6%	·	·
COc1ccc(S(=O)(=O)Nc2cc3c(cc2N2CCOCC2)n(C)c(=O)n3C)cc1	4%	·	·	-6%	?	-8%[46.1 µM]
Cn1cnc([N+](=O)[O-])c1Sc1nc(N)nc2c1ncn2C1CC(O)C(CO)O1 (centres undefined)	?	·	·	6.3µM*	?	?
COc1cc(OC)cc(C(=O)Nc2cccc3ccccc23)c1	·	7	6	·	·	·
Cc1ccc(C(=O)NCC(c2cccnc2)N2CCc3ccccc32)cc1C (centres undefined)	-23%	·	·	-13%	6%[46.1 µM]	·
COc1ccc(/C=C/C(=O)NC(=S)N2CCOCC2)cc1	-7%	39*	73*	i	4%[46.1 µM]	12%[46.1 µM]
COc1ccc(-c2cc(OC(=O)c3cccc(C)c3)c3c(C)oc(C)c3c(=O)c2)cc1	53%	·	·	13%	?	-9%[46.1 µM]
Nc1ccc(C(=O)c2cccs2)cc1	1%	11	36	-3%	-1%	16%
CCOC(=O)CCCNC(=O)CCNC(=O)c1ccc(OCC(C)C)cc1	1%	-3	-2	-12%	6%	?
O=C(COc1ccc2ccccc2c1Br)Nc1ccncc1	?	28*	74*	-18%	?	?
SMILES	Vaccinia Venus	CHX counter	Shiga inhibitor	Vaccinia mCherry	LASV entry inh	Marburg entry inh
Cc1sc(NC(=O)COc2ccccc2)c(C#N)c1C	17%	41*	96*	-10%	-22%[46.1 µM]	?
COc1cc(OC)c2c(-c3cccc(-c4ccc(N(C)C)cc4)c3)cc(=O)oc2c1	?	37*	+	?	·	·
CC(/C=N/NC(=O)Cn1nccc1C)=C\c1ccc(C(C)C)cc1	-17%	42*	43*	-15%	3%	5%
CSc1ccc(NC(=O)Nc2ccccc2C(N)=O)cc1	-22%	67*	74*	-9%	·	·
OC(c1ccc(F)c(F)c1)c1ncc(-c2cccc(C(F)(F)F)c2)[nH]1 (centres undefined)	-22%	·	·	13%	·	·
COc1ccccc1NC(c1cccnc1)c1ccc2cccnc2c1O (centres undefined)	-10%	5	-2	-29%	?	?
CC(C)Cn1c(-c2ccccc2Cl)nc2ccccc21	-5%	·	·	0%	24%[46.1 µM]	9%[46.1 µM]
CCOc1ccc(-c2cc3nc(C4CCN(C(=O)OC(C)(C)C)CC4)c(C(=O)O)cn3n2)cc1	·	24*	-5	·	4%	-21%
CN(C(=O)COC(=O)Cn1cnc2ccccc21)C1CCCCC1	-12%	·	·	i	2%	-3%
O=C(Nc1cccnc1)c1ccc(-c2ccccc2)cc1	·	33*	72*	·	·	·
C/C(=N\NC(=O)c1cccc2ccccc12)c1cccnc1	-19%	6	6	i	0%[46.1 µM]	-17%[46.1 µM]
Cc1ccc(CNC(=O)c2cc(C3CC3)nc3c2c(C)nn3-c2cccc(Cl)c2C)cc1	-23%	·	·	-26%	27%[46.1 µM]	·
CCn1cc(S(=O)(=O)c2cc(C)cc(C)c2)c(=O)c2cc(F)c(N3CCCCC3)cc21	?	·	·	-19%	19%[46.1 µM]	·
O=C(Nc1nc(-c2ccccn2)cs1)c1ccc([N+](=O)[O-])o1	-13%	16	10	?	?	?
Cc1ccc(C(=O)NCc2ccccc2)cc1Br	0%	17*	24	-9%	-9%	14%
Cc1ccccc1C(=O)O/N=C(\N)c1ccc([N+](=O)[O-])cc1	2%	32*	·	?	0%[46.1 µM]	?
Cc1ccc(Nc2nnc(SCC3CCCCO3)s2)cc1 (centres undefined)	-27%	41*	54*	?	-19%	30%
N#Cc1ccc(/C=C/C(=O)c2ccccc2)cc1	-14%	20*	47*	-1%	·	·
Cc1occc1C(=O)NNC(=O)C1CCCCC1	-1%	5	2	-17%	10%	?
Cc1ccc(Cl)cc1Nc1nn2c(=O)c3ccc(C(=O)NC(C)c4ccccc4)cc3nc2s1 (centres undefined)	-24%	·	·	?	-22%[46.1 µM]	·
CCn1cc(C(=O)N2CCCCC2)c(=O)c2cc(S(=O)(=O)N3CCC(C)CC3)ccc21	·	23*	10	·	-13%	7%
O=C(/C=C/c1cc(Br)ccc1F)Nc1cccnc1	-11%	26*	39*	-13%	6%[46.1 µM]	?
CC(C)(C)OC(=O)CNC(=O)c1[nH]cnc1C(=O)NCC(=O)OCc1ccccc1	-7%	10*	16	i	·	·
CC(C)C(C)NC(=O)Cn1cnc2c(oc3ccccc32)c1=O (centres undefined)	-13%	17*	38	-5%	26%	?
CCCCSc1nnc(-c2ccc(C)cc2)n1C	·	40*	104*	·	?	25%
Cc1ccc(NC(=O)c2cncc(Br)c2)c([N+](=O)[O-])c1	-6%	11*	77*	-19%	?	?
CS(=O)(=O)c1cccc(C(=O)Nc2cccc(-c3nc4ccccc4[nH]3)c2)c1	-17%	2	17	-18%	?	0%[46.1 µM]
CCOC(=O)CS(=O)(=O)c1ccccc1	-7%	-3	-3	-11%	12%	20%
